{"source": "PubChem BioAssay AID1814", "about": "(Broad Institute, 2009)", "note": "The campaign covered roughly 300,000 compounds. About 22,000 (7.3%) were called active. Another 2% or so got no clear call; they are omitted. The sample as a whole holds a higher share of actives than the screen did. A number with no mark means an inactive call. No stated cut-off is given here; in the data, active means activity score below about -60%; inconclusive means mostly about -28% to -61%; inactive means positive scores."}
{"assay": "Activators working through SNCA 5'UTR binding (MLPCN) (AID 1814)", "conditions": "alpha-synuclein 5'UTR reporter, activators screen; stronger effect = lower value; tested at 7.5 µM"}
{"compound": "CC(C)(C)c1csc(NC2=NS(=O)(=O)c3ccccc32)n1", "activity score": "-127% (active)"}
{"compound": "COc1cccc2sc(Nc3nc(C)c(C(C)=O)s3)nc12", "activity score": "-179% (active)"}
{"compound": "Cc1sc2ncnc(N3CCC(C(=O)Nc4nc5ccc(Cl)cc5s4)CC3)c2c1C", "activity score": "-183% (active)"}
{"compound": "NC(=O)c1c(NC(=O)c2ccccc2)sc2c1CCCC2", "activity score": "-148% (active)"}
{"compound": "Clc1ccccc1SCc1nc2ccccc2[nH]1", "activity score": "-90.6% (active)"}
{"compound": "Brc1ccccc1C1N=C(c2ccccc2)NO1", "note": "(configuration not stated)", "activity score": "-157% (active)"}
{"compound": "COc1ccc(-c2cn3cccnc3n2)cc1", "activity score": "-75.4% (active)"}
{"compound": "CSc1nc(N(C)NC(=O)c2cccc(C)c2)c2ccccc2n1", "activity score": "114%"}
{"compound": "O=C(/C=C/c1ccco1)Nc1cccc(-c2nc3ccccc3[nH]2)c1", "activity score": "-143% (active)"}
{"compound": "COC(=O)c1ccc(/C=N/N2C(C)CCCC2C)cc1", "note": "(configuration not stated)", "activity score": "-172% (active)"}
{"compound": "CN(Cc1ccco1)S(=O)(=O)c1nnc(NC(=O)c2ccccc2)s1", "activity score": "-95.2% (active)"}
{"compound": "CCOc1ccc(C(O)Cc2nc3ccccc3n2C)cc1", "note": "(configuration not stated)", "activity score": "-67.7% (active)"}
{"compound": "Cc1ccc(C(=O)NNc2ncnc3ccccc23)cc1", "activity score": "-131% (active)"}
{"compound": "CCOc1ccc2nc(N(CCCN(C)C)C(=O)c3ccc(C(=O)c4ccccc4)cc3)sc2c1", "activity score": "90.2%"}
{"compound": "CCCCCCOC(=O)NCC(O)c1ccccc1", "note": "(configuration not stated)", "activity score": "-126% (active)"}
{"compound": "O=C(OCc1ccc(-c2ccccc2)cc1)c1cccc(O)c1", "activity score": "-109% (active)"}
{"compound": "CCOc1ccc2c(c1)C(c1ccc(C)cc1)=NNC(c1ccc(C)cc1)=N2", "activity score": "-63.3% (active)"}
{"compound": "CC(C)c1cc(C(=O)N/N=C/C(Br)=C/c2ccccc2)n[nH]1", "activity score": "-105% (active)"}
{"compound": "CCOC(=O)c1ccc(NC(=O)Cc2cccs2)cc1", "activity score": "-126% (active)"}
{"compound": "CCN(CC)CCOc1ccc2c(c1)C(=NNC(=O)c1ccccn1)c1cc(OCCN(CC)CC)ccc1-2", "activity score": "109%"}
{"compound": "Cc1cc(=O)oc2cc(OCC3CC(c4ccccc4Cl)=NO3)ccc12", "note": "(configuration not stated)", "activity score": "-132% (active)"}
{"compound": "Cc1cc(NC(=O)COc2ccc(Cl)cc2Cl)n(CCC#N)n1", "activity score": "-122% (active)"}
{"compound": "COC(=O)c1c(NC(=O)c2ccc(S(=O)(=O)N3CCOCC3)cc2)sc2c1CCN(C(C)C)C2", "activity score": "-85.3% (active)"}
{"compound": "CCS(=O)(=O)N1Cc2ccccc2CC1C(=O)Nc1nc2ccc(F)cc2s1", "note": "(configuration not stated)", "activity score": "-83.8% (active)"}
{"compound": "COc1ccc(/C(N)=N/OC(=O)Cc2ccccc2)cc1", "activity score": "-125% (active)"}
{"compound": "COc1cc(NC(=O)Nc2ccc(C)cc2)cc([N+](=O)[O-])c1", "activity score": "-141% (active)"}
{"compound": "COc1cccc(NCCC(=O)c2cccc([N+](=O)[O-])c2)c1", "activity score": "-115% (active)"}
{"compound": "Oc1ccc(/C=N/Nc2ccc(C(F)(F)F)cn2)cc1O", "activity score": "-195% (active)"}
{"compound": "O=C(Nc1ccc2sc3ccccc3c(=O)c2c1)c1ccccc1Cl", "activity score": "-135% (active)"}
{"compound": "NS(=O)(=O)c1ccc(N=Nc2c(O)[nH]c3ccc(Br)cc23)cc1", "activity score": "-119% (active)"}
{"compound": "COc1ccc2nc(Nc3nc4cc5c(cc4s3)OCCO5)sc2c1", "activity score": "-103% (active)"}
{"compound": "COc1ccc(NC(=S)N2N=CCC2c2ccccc2)cc1", "note": "(configuration not stated)", "activity score": "-137% (active)"}
{"compound": "COc1ccc(C(=O)CC(=O)c2ccc(C)cc2)c(O)c1", "activity score": "-96.9% (active)"}
{"compound": "Cc1ccc(-c2csc(NC(=O)C3=COCCO3)n2)cc1C", "activity score": "-176% (active)"}
{"compound": "O=C(CC1Nc2ccccc2NC1=O)Nc1ccccc1", "note": "(configuration not stated)", "activity score": "-128% (active)"}
{"compound": "COc1ccc(-c2cn(-c3ccc(OC)cc3)c(=S)[nH]2)cc1", "activity score": "-129% (active)"}
{"compound": "Cc1cccc(NC(=S)Nc2ccc(Br)cc2)c1", "activity score": "-106% (active)"}
{"compound": "Cc1onc(-c2ccccc2Cl)c1C(=O)N(Cc1ccc(N(C)C)cc1)C(C)C", "activity score": "73.1%"}
{"compound": "COc1ccc(CNC(=O)c2ccc3oc(C(C)C)nc3c2)cc1", "activity score": "-118% (active)"}
{"compound": "CCSc1nnc(-c2cc3c(s2)-c2ccccc2CC3)o1", "activity score": "-102% (active)"}
{"compound": "c1ccc(-c2cc(-c3ccccc3)[nH]n2)cc1", "activity score": "-106% (active)"}
{"compound": "COc1cccc(C(=O)Nc2ccc(N3CCCC3)cc2)c1", "activity score": "-189% (active)"}
{"compound": "O=C1NC(c2ccncc2)Nc2sc3c(c21)CCCC3", "note": "(configuration not stated)", "activity score": "-66.2% (active)"}
{"compound": "Cc1ccc(NC(=O)c2ccc(Oc3ncccn3)cc2)cc1", "activity score": "-124% (active)"}
{"compound": "CC(=O)c1cc(C#N)c(SCC(=O)C(C)(C)C)nc1C", "activity score": "-148% (active)"}
{"compound": "COc1cccc(/C=N/NC(=O)c2[nH]nc3c2CCc2ccccc2-3)c1O", "activity score": "76.4%"}
{"compound": "CCCn1c(C)cc(/C=C(\\C#N)C(=O)OCC(=O)Nc2cc(OC)c(OC)c(OC)c2)c1C", "activity score": "-103% (active)"}
{"compound": "COc1ccc(/C=C2\\SC(=O)N(CCC(=O)NC3CCS(=O)(=O)C3)C2=O)cc1", "note": "(configuration not stated)", "activity score": "-71.6% (active)"}
{"compound": "Cc1ccc(NC(=O)c2sccc2C)cc1[N+](=O)[O-]", "activity score": "-217% (active)"}
{"compound": "COc1ccc(N=C(C)c2sc3ccccc3c2O)cc1", "activity score": "-125% (active)"}
{"compound": "O=C(Nc1ccc(OC(F)(F)F)cc1)c1ccc2c(c1)no[n+]2[O-]", "activity score": "-72.3% (active)"}
{"compound": "COc1ccc2nc(SCc3ccccc3)nc(C)c2c1", "activity score": "-70.7% (active)"}
{"compound": "Cc1ccc2nc(-c3ccc(NC(=O)CN(C)S(=O)(=O)c4ccccc4)cc3)sc2c1", "activity score": "-67.2% (active)"}
{"compound": "O=C(Nc1ccccc1)Nc1nc2ccccc2s1", "activity score": "-64.8% (active)"}
{"compound": "O=C(NC1CCCC1)c1cc(-c2ccccc2)on1", "activity score": "-324% (active)"}
{"compound": "O=C(Nn1cnc2ccccc2c1=O)c1ccc(F)cc1Cl", "activity score": "-87.1% (active)"}
{"compound": "CC1CCc2sc3nc(N4CCN(CCO)CC4)n4ncnc4c3c2C1", "note": "(configuration not stated)", "activity score": "-73.1% (active)"}
{"compound": "CCOc1ccc(C(=O)Nc2cc(OC)ccc2OC)cc1", "activity score": "-88.9% (active)"}
{"compound": "COc1ccc(NC(=O)ON=C2c3ccccc3-c3ccccc32)cc1", "activity score": "-102% (active)"}
{"compound": "COc1ccc(NC(=O)CSc2nc(SC)ns2)c(OC)c1", "activity score": "-118% (active)"}
{"compound": "O=C(O)c1cccc(N=NN2CCCCCC2)c1", "activity score": "-74.8% (active)"}
{"compound": "COc1c(C)c2c(c(O)c1C/C=C(\\C)CCC(=O)O)C(=O)OC2", "activity score": "76.6%"}
{"compound": "CNC(=O)/C(C#N)=C/c1c(F)cccc1Cl", "activity score": "-73.3% (active)"}
{"compound": "N#C/C=C1\\Sc2ccccc2C(=O)N1CC(=O)N1CCN(S(=O)(=O)c2ccccc2)CC1", "activity score": "-152% (active)"}
{"compound": "CS(=O)(=O)N1CCc2nc(-c3ccccc3)sc2C1", "activity score": "-90.2% (active)"}
{"compound": "CCOC(=O)c1ccc2c(c1)nc(C)n2CC", "activity score": "-141% (active)"}
{"compound": "O=C(Nc1ncccc1O)c1ccc(C(=O)c2ccccc2)cc1", "activity score": "-507% (active)"}
